Inconclusive results are not listed. Where a structure was tested more than once in an assay, its records may differ in their call. The source made the active and inactive calls. Unless noted, calls follow the shape of the dose curve; as a rule, active = well fitted curve in the direction sought with a large enough effect in the repeat runs; inconclusive = weak or mixed curves; inactive = no such curve, though single readings can be large; an effect the other way counts as inactive or inconclusive.

Assay [1] can be described thus: qHTS RealTime-Glo MT Cell Viability Assay in HEK293 cells - 0 hour (AID 1224880). Also: top concentration of the series differs between compounds; nearly all actives have a fitted effect of over 45% in size. A digest of the protocol:
(§1)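 Luminescence readout at each listed time point; HEK293, 600 cells/well, RealTime-Glo MT reagent added with cells; compounds pinned (23 nL in DMSO) after 5 h at 37 C; continuous culture at 37 C.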
Background: Quantitative high-throughput screening tests each substance at several concentrations.

The nature of assay [2]: A CellTox Green Cytotoxicity Assay to monitor cytotoxicity in HEK293 cells - 32 hour (AID 1224881). Also: nearly all actives have a fitted effect of over 40% in size. In short, it runs like this: (§2)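 Read-out: fluorescence of a cell-impermeant cyanine dye staining DNA of dead cells, proportional to cytotoxicity. HEK293, 600 cells/well with reagent, compound (23 nL DMSO) added after 5 h; reads at 0, 8, 16, 24, 32, 40 h.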
The nature of assay [3]: A CellTox Green Cytotoxicity Assay to monitor cytotoxicity in HepG2 cells - 0 hour (AID 1224882). Also: nearly all actives have a fitted effect of over 35% in size. In short, it runs like this: (§3)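 HepG2, 600 cells/well premixed w/ CellTox Green; 5 h settle, 37 C/5% CO2; pintool cpd add (DMSO); 37 C, 40 h; fluorescence read at 0, 8, 16, 24, 32, 40 h.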
Assay [4] is described as follows: A CellTox Green Cytotoxicity Assay to monitor cytotoxicity in HepG2 cells - 32 hour (AID 1224883). Also: nearly all actives have a fitted effect of over 50% in size. A digest of the protocol: as §3
Assay [5] is described as follows: A CellTox Green Cytotoxicity Assay to monitor cytotoxicity in HEK293 cells - 8 hour (AID 1224884). Also: nearly all actives have a fitted effect of over 35% in size. A digest of the protocol: as §2
Assay [6] can be described thus: qHTS RealTime-Glo MT Cell Viability Assay in HepG2 cells - 16 hour (AID 1224885). Also: nearly all actives have a fitted effect of over 50% in size. A digest of the protocol: (§4)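 Cell number in HepG2 cultures estimated from NanoLuc luminescence generated by metabolic reduction of a prosubstrate by living cells. The homogeneous, nonlytic format allowed repeated reads at 0, 8, 16, 24, 32 and 40 h of compound exposure.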
Assay [7] in a line: qHTS RealTime-Glo MT Cell Viability Assay in HEK293 cells - 24 hour (AID 1224886). Also: top concentration of the series differs between compounds; nearly all actives have a fitted effect of over 50% in size. In short, it runs like this:
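Homogeneous bioluminescent viability format in HEK293 cells (600 cells/well). Following 5 h at 37 C/5% CO2, 23 nL compound was pintooled; the signal was measured repeatedly during 40 h incubation.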

Assay [8] can be described thus: qHTS RealTime-Glo MT Cell Viability Assay in HEK293 cells - 8 hour (AID 1224887). Also: top concentration of the series differs between compounds; nearly all actives have a fitted effect of over 50% in size. A digest of the protocol: as §1
A short description of assay [9]: A CellTox Green Cytotoxicity Assay to monitor cytotoxicity in HEK293 cells - 16 hour (AID 1224888). Also: nearly all actives have a fitted effect of over 35% in size. A digest of the protocol:
as §2

A short description of assay [10]: qHTS RealTime-Glo MT Cell Viability Assay in HepG2 cells - 0 hour (AID 1224889). Also: nearly all actives have a fitted effect of over 50% in size. In short, it runs like this: as §4
The nature of assay [11]: A CellTox Green Cytotoxicity Assay to monitor cytotoxicity in HepG2 cells - 8 hour (AID 1224890). Also: nearly all actives have a fitted effect of over 45% in size. In short, it runs like this: as §3
Assay [12] in a line: qHTS assay to identify small molecule antagonists of the estrogen receptor alpha (ER-alpha) signaling pathway using the BG1 cell line in the presence of 0.1 nM 17-beta-estradiol - cell viability counter screen (AID 1259241). Also: nearly all actives have a fitted effect of over 40% in size. In short, it runs like this:
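VM7Luc4E2 cells (endogenous ER-alpha, 4×ERE-luciferase), hormone-starved 5 days in charcoal-stripped FBS, were treated with compounds plus 0.1 nM 17beta-estradiol for 22 hr at 37C; viability read in same wells as CellTiter-Fluor live-cell protease fluorescence.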

Assay [13] is described as follows: qHTS assay to identify small molecule antagonists of the androgen receptor (AR) signaling pathway using the MDA cell line in the presence of 0.5 nM R1881 - cell viability counter screen (AID 1259242). Also: nearly all actives have a fitted effect of over 45% in size. A digest of the protocol:
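Live-cell protease fluorescence, CellTiter-Fluor, 30 min at 37C. Cells: MDA-kb2, 3,000/well, preincubated 5 hr. Compounds plus 0.5 nM R1881 final, 16 hr, 37C, 0% CO2.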

For assay [14], the target named is Estrogen receptor (Homo sapiens) (UniProt P03372). Nature of the assay: qHTS assay to identify small molecule antagonists of the estrogen receptor alpha (ER-alpha) signaling pathway using the BG1 cell line in the presence of 0.1 nM 17-beta-estradiol (AID 1259244). Also: nearly all actives have a fitted effect of over 50% in size. In short, it runs like this: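 Luminescence after ONE-Glo (30 min, room temperature) measured ERE-luciferase activity in VM7Luc4E2 cells treated 22 h with compound and 0.1 nM final 17beta-estradiol as stimulator.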
Estrogen receptor (Homo sapiens), sequence (P03372 whole entry, looked up): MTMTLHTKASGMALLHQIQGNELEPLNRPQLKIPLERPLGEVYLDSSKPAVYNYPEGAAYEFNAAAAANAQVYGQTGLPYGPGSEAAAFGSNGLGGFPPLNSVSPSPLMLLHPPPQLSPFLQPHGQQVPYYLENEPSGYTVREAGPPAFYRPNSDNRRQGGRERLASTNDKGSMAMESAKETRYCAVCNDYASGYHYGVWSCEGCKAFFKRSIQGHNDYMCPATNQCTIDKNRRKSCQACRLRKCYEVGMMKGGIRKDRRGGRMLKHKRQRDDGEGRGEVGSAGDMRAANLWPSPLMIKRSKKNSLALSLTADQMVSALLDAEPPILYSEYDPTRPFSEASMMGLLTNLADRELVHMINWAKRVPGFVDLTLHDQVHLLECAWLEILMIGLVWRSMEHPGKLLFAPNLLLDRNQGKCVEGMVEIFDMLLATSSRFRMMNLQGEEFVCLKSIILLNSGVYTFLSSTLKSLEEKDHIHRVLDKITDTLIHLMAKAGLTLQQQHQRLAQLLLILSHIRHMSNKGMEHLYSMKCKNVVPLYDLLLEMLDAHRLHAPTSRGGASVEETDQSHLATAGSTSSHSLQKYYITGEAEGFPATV

Assay [15] can be described thus: qHTS assay to identify small molecule HDAC inhibitors (AID 1259364). Also: potency is read from the fitted curve at half-maximal effect.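 Also: wild-type HCT-116 cells with endogenous class I/II HDAC activity; nearly all actives have a fitted effect of over 45% in size.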 A digest of the protocol:
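HCT-116 (wild type), 1,500 cells/well, overnight; compound 2 hr 37C 5% CO2; HDAC-Glo I/II reagent 30 min RT; luminescence readout.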

The nature of assay [16]: qHTS assay to identify small molecule HDAC inhibitors - cell viability counter screen (AID 1259365). In short, it runs like this:
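Wild-type HCT-116 cells were seeded at 1,500 per well, incubated overnight at 37 C, then exposed to compounds in DMSO for 2hr. Viability was read by CellTiter-Glo luminescence after 30min at room temperature.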

The nature of assay [17]: qHTS assay to identify small molecule agonists of the sonic hedgehog signaling (Shh) pathway - cell viability counter screen (AID 1259366). Also: nearly all actives have a fitted effect of over 50% in size. In short, it runs like this:
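NIH/3T3-derived 3T3 Gli1-Luc cells (stable Gli1-responsive firefly luciferase reporter) were seeded, rested 4 hr at 37 C/5% CO2, then exposed to compounds in DMSO for 24 hr; viability was read by CellTiter-Fluor fluorescence in the same wells.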

Assay [18] in a line: qHTS assay to identify small molecule antagonists of the sonic hedgehog signaling (Shh) pathway - cell viability counter screen (AID 1259367). Also: nearly all actives have a fitted effect of over 55% in size. A digest of the protocol: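 CellTiter-Fluor signal in conditioned medium-stimulated 3T3 Gli1-Luc cells, 23 hr compound exposure, 37C.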
The target in assay [19] is Androgen receptor (Homo sapiens) (UniProt P10275). Briefly: qHTS assay to identify small molecule antagonists of the androgen receptor (AR) signaling pathway using the MDA cell line in the presence of 0.5 nM R1881 (AID 1259243). Also: nearly all actives have a fitted effect of over 50% in size. A digest of the protocol:
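MDA-kb2, MMTV-luc (AR/GR elements); 3,000 cells/well; cpd + 0.5 nM R1881 final; 16 hr 37C, 0% CO2; ONE-Glo 30 min RT; luminescence.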

Assay [20] in a line: qHTS assay to identify small molecule phospholipidosis (PLD) inducers (AID 1259344; active = well fitted curve in the direction sought with a large enough effect; an effect the other way counts as inactive or inconclusive). A digest of the protocol: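 Accumulated phospholipid, stained red by LipidTOX during 24 h compound treatment of HepG2 cells at 37 C, is quantified from images as pit number and intensity, normalised per cell using Hoechst-stained nuclei.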

Androgen receptor (Homo sapiens), sequence (P10275 whole entry, looked up): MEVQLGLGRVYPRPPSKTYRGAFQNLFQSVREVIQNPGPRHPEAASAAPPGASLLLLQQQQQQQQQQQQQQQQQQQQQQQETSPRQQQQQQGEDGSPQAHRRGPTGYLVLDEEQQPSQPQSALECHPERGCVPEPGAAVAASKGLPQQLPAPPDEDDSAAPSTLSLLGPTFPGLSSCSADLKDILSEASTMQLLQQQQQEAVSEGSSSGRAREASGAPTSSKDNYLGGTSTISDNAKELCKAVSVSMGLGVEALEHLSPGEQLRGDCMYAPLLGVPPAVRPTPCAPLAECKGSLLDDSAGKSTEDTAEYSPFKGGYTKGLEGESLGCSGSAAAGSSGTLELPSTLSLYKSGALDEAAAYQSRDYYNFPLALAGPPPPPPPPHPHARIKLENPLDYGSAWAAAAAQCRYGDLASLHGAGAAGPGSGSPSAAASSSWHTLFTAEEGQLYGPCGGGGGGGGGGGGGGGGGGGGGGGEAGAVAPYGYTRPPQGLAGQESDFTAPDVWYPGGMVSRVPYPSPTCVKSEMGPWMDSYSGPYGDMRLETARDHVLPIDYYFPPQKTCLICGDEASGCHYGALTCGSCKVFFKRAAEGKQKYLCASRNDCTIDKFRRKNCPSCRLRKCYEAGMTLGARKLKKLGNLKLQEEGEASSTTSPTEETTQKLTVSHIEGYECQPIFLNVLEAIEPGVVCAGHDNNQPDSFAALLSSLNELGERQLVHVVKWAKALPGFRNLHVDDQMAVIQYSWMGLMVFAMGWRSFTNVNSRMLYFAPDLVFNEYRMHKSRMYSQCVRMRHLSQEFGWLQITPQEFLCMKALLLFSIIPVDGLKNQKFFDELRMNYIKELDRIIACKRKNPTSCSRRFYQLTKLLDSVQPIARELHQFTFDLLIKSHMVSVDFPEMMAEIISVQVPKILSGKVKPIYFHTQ

As for `c1ccc(P(c2ccccc2)c2ccccc2)cc1`, the Potency result in [1], in [2], in assay [3], in [4], in [5] and in [6] was “inactive” in each case. The Potency entry in assay [7], in assay [8], in assay [9], in [10], in assay [11] and in assay [12] was “inactive” throughout. Further, the Potency result in [13], in [14], in assay [15], in [17] and in assay [18] was “inactive” throughout. For the same compound, the outcome in assay [16] was inactive.

With `CCCCOCCOP(=O)(OCCOCCCC)OCCOCCCC`, the Potency entry in assay [1], in assay [2], in assay [3], in assay [4], in assay [5] and in assay [6] was “inactive” each time. For the same compound, the Potency entry in assay [7], in [8], in assay [9], in assay [10], in [11] and in assay [12] was “inactive” throughout. For the same compound, the Potency entry in [13], in [14], in assay [17] and in assay [18] was “inactive” each time. The call in [16] was inactive.

In the case of `Nc1ccncc1`, the Potency result in [1], in [2], in assay [3], in assay [4], in assay [5] and in [6] was “inactive” throughout. Besides, the Potency entry in assay [7], in [8], in [9], in assay [10], in assay [11] and in assay [12] was “inactive” throughout. Besides, the Potency entry in assay [13], in assay [19], in assay [14], in assay [17] and in assay [18] was “inactive” throughout. Moreover, the call in [20] and in assay [16] was inactive.

With `O=S(=O)(Oc1ccc(Cl)cc1)c1ccc(Cl)cc1`, the Potency result in [1], in assay [2], in assay [3], in [4], in assay [5] and in assay [6] was “inactive” in each case. For the same compound, the Potency entry in [7], in assay [8], in [9], in assay [10], in assay [11] and in assay [12] was “inactive” in each case. For the same compound, the Potency entry in assay [13], in assay [14], in assay [15], in assay [17] and in assay [18] was “inactive” in each case. Also, the outcome in assay [16] was inactive.

In the case of `CC(C)c1ccc(CO)cc1`, the Potency result in [1], in assay [2], in [3], in assay [4], in assay [5] and in assay [6] was “inactive” throughout. In addition, the Potency result in [7], in [8], in [9], in [10], in [11] and in [12] was “inactive” each time. The Potency entry in assay [13], in assay [14], in assay [15], in assay [17] and in assay [18] was “inactive” each time. Also, the compound was classed as inactive in assay [16].

With `CCCCCCOC(=O)c1ccccc1C(=O)OCCCCCC`, the Potency result in assay [1], in [2], in assay [3], in assay [4], in [5] and in [6] was “inactive” each time. Further, the Potency result in [7], in assay [8], in assay [9], in assay [10], in [11] and in assay [12] was “inactive” in each case. Moreover, the Potency result in [13], in [14], in assay [17] and in [18] was “inactive” each time. Moreover, in [15], the Potency is 49.5 µM (active) and inactive. The compound was called inactive in [16].

Regarding `CCN(CC)C(=O)SCc1ccc(Cl)cc1`, the Potency result in [1], in assay [2], in [3], in [4], in assay [5] and in assay [6] was “inactive” in each case. For the same compound, the Potency result in assay [7], in [8], in assay [9], in assay [10], in assay [11] and in [12] was “inactive” each time. Moreover, the Potency result in assay [13], in assay [14], in assay [15], in [17] and in [18] was “inactive” each time. The compound was classed as inactive in [16].

Values taken from PubChem BioAssay (Tox21).
